In article PMC4336329 (PLoS ONE, 2015):
Hit rate of the full screen: of about 310,000 compounds, about 14,000 (4.5%) showed an effect of 50% or more. Effects have a minus sign here. The sample holds strong results, similar compounds and a random draw of the others, so the mix is not that of the screen.

Biological target: human ether-à-go-go-related gene (hERG) potassium channel (human, UniProt Q12809)
Test: primary screen, population patch clamp on CHO cells stably expressing hERG; higher = less effect of the substance
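Note: peak tail current of the secondary pulse compared with the same well before compound.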

Chain of human ether-à-go-go-related gene (hERG) potassium channel (Q12809 whole entry, looked up): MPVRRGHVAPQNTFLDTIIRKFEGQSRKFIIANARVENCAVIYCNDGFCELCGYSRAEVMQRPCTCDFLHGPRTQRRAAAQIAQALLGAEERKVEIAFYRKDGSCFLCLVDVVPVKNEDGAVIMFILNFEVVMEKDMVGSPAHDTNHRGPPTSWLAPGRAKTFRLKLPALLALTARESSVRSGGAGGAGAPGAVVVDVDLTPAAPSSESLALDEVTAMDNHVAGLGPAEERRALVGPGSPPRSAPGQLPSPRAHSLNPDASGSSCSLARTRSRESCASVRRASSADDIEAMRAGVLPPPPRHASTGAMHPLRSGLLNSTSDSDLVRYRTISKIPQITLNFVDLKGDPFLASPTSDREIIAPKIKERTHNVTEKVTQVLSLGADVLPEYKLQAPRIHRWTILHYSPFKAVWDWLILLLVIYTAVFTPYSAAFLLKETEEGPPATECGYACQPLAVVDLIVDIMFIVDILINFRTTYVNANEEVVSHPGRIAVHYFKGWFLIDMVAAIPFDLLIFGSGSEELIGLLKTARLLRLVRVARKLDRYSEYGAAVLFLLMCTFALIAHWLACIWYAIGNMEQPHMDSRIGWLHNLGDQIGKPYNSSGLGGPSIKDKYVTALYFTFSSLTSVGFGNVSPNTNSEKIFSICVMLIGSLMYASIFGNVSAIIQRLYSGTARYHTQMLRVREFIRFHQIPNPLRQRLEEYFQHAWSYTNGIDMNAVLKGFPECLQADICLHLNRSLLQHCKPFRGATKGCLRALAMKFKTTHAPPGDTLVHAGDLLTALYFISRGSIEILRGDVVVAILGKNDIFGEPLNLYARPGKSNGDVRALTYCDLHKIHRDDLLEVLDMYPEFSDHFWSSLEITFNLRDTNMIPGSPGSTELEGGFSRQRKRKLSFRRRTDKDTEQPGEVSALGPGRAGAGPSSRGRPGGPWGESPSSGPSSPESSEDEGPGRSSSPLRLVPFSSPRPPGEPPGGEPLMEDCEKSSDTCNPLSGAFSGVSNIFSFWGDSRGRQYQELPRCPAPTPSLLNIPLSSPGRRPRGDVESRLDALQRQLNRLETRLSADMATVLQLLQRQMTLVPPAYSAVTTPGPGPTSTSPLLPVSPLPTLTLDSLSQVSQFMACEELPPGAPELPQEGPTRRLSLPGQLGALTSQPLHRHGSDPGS

Compared with `NC(=O)C1=C[C@H](C2CCCCC2)C[C@H](OCc2ccc(CO)cc2)O1`, `O=S(=O)(NC(=NC1CCCCC1)c1ccccc1F)c1ccccc1` is higher in “hERG current change (%, negative = inhibition) at 10uM” value: 2.51% for the first, 10.4% for the second.

First: COc1ccc(S(=O)(=O)N2CCCC2=O)cc1N(C)S(C)(=O)=O
Second: COc1ccc(CCN2C(=O)CC(N3CCN(S(=O)(=O)c4ccccc4)CC3)C2=O)cc1OC (stereo not drawn)
The “hERG current change (%, negative = inhibition) at 10uM” value of the first is higher: 13.8% for the first, -5.73% for the second.

Compared with `CCOC(=O)c1c(C)[nH]c(C)c1C(=O)COC(=O)/C=C/c1cccc(C(F)(F)F)c1`, `CCOC(=O)N1CCN(C(=O)c2cc(COc3cccc(C(F)(F)F)c3)on2)CC1` is lower in “hERG current change (%, negative = inhibition) at 10uM” value: 1.35% for the first, -76.7% for the second.

Compared with `CCC12CN3CCN(CC(C3)/C1=N/NC(=O)c1ccncc1)C2`, `COc1cccc(OCc2cc(C(=O)N3CCC(c4ccncc4)CC3)no2)c1` is lower in “hERG current change (%, negative = inhibition) at 10uM” value: 21.2% for the first, -40.9% for the second.

Going from `COc1ccccc1NC(=O)COc1ccccc1` to `COc1ccc(NC(=O)COC(=O)c2n[nH]c3ccccc23)c(OC)c1`, the “hERG current change (%, negative = inhibition) at 10uM” value falls from 10.9% to -4.2%.

First: Cc1ccc(OCc2cc(C(=O)N3CCCCCCC3)no2)cc1C
Second: Cc1ccc(OCc2cc(C(=O)N3CCC(Oc4cccnc4)CC3)no2)cc1C
The “hERG current change (%, negative = inhibition) at 10uM” value of the first is higher: 3.22% for the first, -56.7% for the second.

First: C[C@@H]1CN(C(=O)c2cc(COc3cccc(C(F)(F)F)c3)on2)C[C@H](C)O1
Second: O=C(c1cc(COc2cccc(C(F)(F)F)c2)on1)N1CCSCC1
The “hERG current change (%, negative = inhibition) at 10uM” value of the first is higher: 8.11% for the first, -17% for the second.

Compared with `COc1cc(Cl)ccc1OCc1cc(C(=O)NC(C)Cc2cccnc2)no1` (stereo not drawn), `COc1ccc(OCc2cc(C(=O)NC(C)Cc3cccnc3)no2)c(Cl)c1` (stereo not drawn) is lower in “hERG current change (%, negative = inhibition) at 10uM” value: -30.7% for the first, -36.3% for the second.

Going from `COc1ccc(OCc2cc(C(=O)NC(C)Cc3cnccn3)no2)c(Cl)c1` (stereo not drawn) to `COc1cc(Cl)ccc1OCc1cc(C(=O)NC(C)Cc2cnccn2)no1` (stereo not drawn), the “hERG current change (%, negative = inhibition) at 10uM” value falls from -4.5% to -53.8%.

Going from `O=C(c1cc(COc2cccc(C(F)(F)F)c2)on1)N1CCC(Oc2cccnc2)CC1` to `O=C(c1cc(COc2cccc(C(F)(F)F)c2)on1)N1CCC(c2ccncc2)CC1`, the “hERG current change (%, negative = inhibition) at 10uM” value falls from -64.1% to -78.8%.

Going from `O=C(c1cc(COc2cccc(C(F)(F)F)c2)on1)N1CCC(c2ccccc2)CC1` to `O=C(c1cc(COc2cccc(C(F)(F)F)c2)on1)N1CCc2ccccc2C1`, the “hERG current change (%, negative = inhibition) at 10uM” value rises from 6.79% to 10.4%.

First: Cc1cc(OCc2cc(C(=O)N3CCC(Oc4cccnc4)CC3)no2)cc(C)c1Cl
Second: Cc1ccc(OCc2cc(C(=O)NC(C)Cc3cccnc3)no2)cc1C (stereo not drawn)
The “hERG current change (%, negative = inhibition) at 10uM” value of the first is higher: 9.06% for the first, -91% for the second.

Going from `Cc1c(NC(=O)C2CCN(S(=O)(=O)c3ccccc3)CC2)c(=O)n(-c2ccccc2)n1C` to `CN1CCN(c2ccc(S(=O)(=O)N3CCOCC3)cc2NC(=O)CCc2ccccc2)CC1`, the “hERG current change (%, negative = inhibition) at 10uM” value falls from 4.47% to -8.75%.

Going from `CCCC(=O)Nc1cc(C(=O)O)ccc1S(=O)(=O)c1ccc(C)cc1` to `Cc1ccc(C(=O)COC(=O)c2ccccc2NC(=O)c2ccccc2)cc1[N+](=O)[O-]`, the “hERG current change (%, negative = inhibition) at 10uM” value falls from 11.6% to 4.55%.

Going from `Cc1nc2c(c3c1[nH]c1ccccc13)C(=O)CC(C)(C)C2` to `Cc1ccc(S(=O)(=O)/N=C2/C=C(C3C(=O)CC(C)(C)CC3=O)C(=O)c3ccccc32)cc1`, the “hERG current change (%, negative = inhibition) at 10uM” value rises from -0.41% to 0.322%.

First: O=C(O)CN1C(=O)/C(=C\c2cc(Br)ccc2OCc2ccc(Cl)cc2)SC1=S
Second: Cc1c(CCC(=O)O)c(=O)oc2cc3occ(-c4ccc(Cl)cc4)c3cc12
The “hERG current change (%, negative = inhibition) at 10uM” value of the first is lower: 15.2% for the first, 21.7% for the second.

First: COc1ccc(-c2n[nH]c3c2CN(C(=O)c2ccc(OC)c(OC)c2)CC3)cc1
Second: CCOC(=O)C1(CC)NC(c2ccc(OC)c(OC)c2)C2C(=O)N(c3cccc(C(C)=O)c3)C(=O)C21 (stereo not drawn)
The “hERG current change (%, negative = inhibition) at 10uM” value of the first is lower: -15.5% for the first, 16.5% for the second.

Compared with `CC(=O)NC12CC3CC(C)(C1)CC(NC(C)=O)(C3)C2`, `CC(=O)NCCC(=O)Nc1cc(S(=O)(=O)N2CCCCC2)ccc1N1CCN(C)CC1` is higher in “hERG current change (%, negative = inhibition) at 10uM” value: -11.4% for the first, -9.13% for the second.

Compared with `COc1ccc([C@H]2[C@@H](C#N)[C@H](C#N)N3CCCN23)cc1`, `COc1ccc(CC(=O)Nc2cc(S(=O)(=O)N3CCCCC3)ccc2N2CCN(C)CC2)cc1` is lower in “hERG current change (%, negative = inhibition) at 10uM” value: 14.2% for the first, -54% for the second.

First: CN(C)CCCOc1ccc(C(C)(C)c2ccccc2)cc1.O=C(O)C(=O)O
Second: COc1ccc(NC(=O)CSc2nccn2Cc2ccccc2)cc1
The “hERG current change (%, negative = inhibition) at 10uM” value of the first is lower: -16.5% for the first, -4.86% for the second.

Compared with `O=C(c1cnn2ccccc12)N(Cc1ccco1)C1CCCC1`, `Cc1ccc(-n2c(N)cc(=O)nc2SCC(=O)NC2CCCCC2)cc1C` is higher in “hERG current change (%, negative = inhibition) at 10uM” value: 4.7% for the first, 8.7% for the second.

Compared with `Cc1ccc(C(C)C)cc1OCC(=O)NNC(=O)Nc1ccccc1`, `COC(=O)c1cc(NC(=O)CN(c2ccccc2OC)S(=O)(=O)c2ccccc2)ccc1Cl` is lower in “hERG current change (%, negative = inhibition) at 10uM” value: 28.3% for the first, 1.44% for the second.

Compared with `CC(C)=N/N=C(\c1cccc([N+](=O)[O-])c1)C12CN3CN(CN(C3)C1)C2`, `CCOC(=O)N1CCN(C(=O)c2cc(COc3cccc(C(C)=O)c3)on2)CC1` is lower in “hERG current change (%, negative = inhibition) at 10uM” value: 7.66% for the first, 1.62% for the second.

Going from `COc1ccc(OCc2cc(C(=O)NCC(C)Oc3cccnc3)no2)c(Cl)c1` (stereo not drawn) to `CC(CNC(=O)c1cc(COc2c(F)cccc2F)on1)Oc1cccnc1` (stereo not drawn), the “hERG current change (%, negative = inhibition) at 10uM” value rises from -52.6% to -18.6%.

Going from `Cc1ccc(OCc2cc(C(=O)NC(C)Cc3cnccn3)no2)cc1C` (stereo not drawn) to `CC(=O)c1cccc(OCc2cc(C(=O)NC(C)Cc3cccnc3)no2)c1` (stereo not drawn), the “hERG current change (%, negative = inhibition) at 10uM” value falls from 0.149% to -6.23%.

Going from `Cc1ccc(C2=NN3C(C(=O)c4ccccc4)Oc4ccccc4C3C2)cc1` (stereo not drawn) to `O=C(NCc1ccccc1)C1c2ccccc2Oc2ccccc21`, the “hERG current change (%, negative = inhibition) at 10uM” value rises from 0.487% to 7.83%.

Going from `Cc1ccc(C2=C(CC(=O)O)C(=O)CC2)cc1` to `O=C(Cc1ccc([N+](=O)[O-])cc1)c1ccc(O)cc1O`, the “hERG current change (%, negative = inhibition) at 10uM” value falls from 12.1% to -40.4%.

Compared with `O=C(O)CCCN1C(=O)C2C3c4ccccc4C(c4ccccc43)[C@@H]2C1=O` (stereo partly drawn), `CSc1ccc(C2NC(=O)c3ccccc3N2)cc1` (stereo not drawn) is lower in “hERG current change (%, negative = inhibition) at 10uM” value: 13% for the first, 5.54% for the second.

First: O=C(Cc1c(F)cccc1Cl)Nc1cc(S(=O)(=O)N2CCCCC2)ccc1N1CCOCC1
Second: CN1CCN(c2ccc(S(=O)(=O)N3CCCCC3)cc2NC(=O)Cc2c(F)cccc2Cl)CC1
The “hERG current change (%, negative = inhibition) at 10uM” value of the first is lower: -52.2% for the first, -21.8% for the second.

Going from `CN1CCN(c2ccc(S(=O)(=O)N3CCCCC3)cc2NC(=O)Cc2ccc(Cl)cc2)CC1` to `CCN1CCN(c2ccc(S(=O)(=O)N3CCCCC3)cc2NC(=O)Cc2ccc(OC)cc2)CC1`, the “hERG current change (%, negative = inhibition) at 10uM” value rises from -72% to -60.1%.

First: O=C(Cc1ccc(Cl)cc1)Nc1cc(S(=O)(=O)N2CCOCC2)ccc1N1CCCC1
Second: COc1ccc(CC(=O)Nc2cc(S(=O)(=O)N3CCOCC3)ccc2N2CCOCC2)cc1
The “hERG current change (%, negative = inhibition) at 10uM” value of the first is lower: -37.3% for the first, 0.344% for the second.

Compared with `CN1CCN(c2ccc(S(=O)(=O)N3CCCCC3)cc2NC(=O)CSCc2ccccc2)CC1`, `CN1CCN(c2ccc(S(=O)(=O)N3CCCCC3)cc2NC(=O)CCc2ccccc2)CC1` is lower in “hERG current change (%, negative = inhibition) at 10uM” value: -20.5% for the first, -53.3% for the second.

First: CCN1CCN(c2ccc(S(=O)(=O)N3CCCCC3)cc2NC(=O)Cc2c(F)cccc2Cl)CC1
Second: CCN1CCN(c2ccc(S(=O)(=O)N3CCCCC3)cc2NC(=O)Cc2ccc(Cl)c(Cl)c2)CC1
The “hERG current change (%, negative = inhibition) at 10uM” value of the first is higher: -8.09% for the first, -48.5% for the second.

Compared with `COc1ccccc1CCC(=O)Nc1cc(S(=O)(=O)N2CCCCC2)ccc1N1CCN(C)CC1`, `CCN1CCN(c2ccc(S(=O)(=O)N3CCCCC3)cc2NC(=O)Cc2ccccc2)CC1` is lower in “hERG current change (%, negative = inhibition) at 10uM” value: -26.5% for the first, -33.5% for the second.

Going from `O=C(COC(=O)/C=C/c1ccc(Cl)cc1Cl)Nc1ccc2c(c1)OCCO2` to `O=C(COc1ccc2c(c1)OCO2)Nc1cccc(F)c1`, the “hERG current change (%, negative = inhibition) at 10uM” value rises from 18.5% to 19.8%.

Going from `O=C(Nc1cccc(C(=O)O)c1)/C(=C\c1ccco1)NC(=O)c1ccccc1Cl` to `O=C(COc1ccc(-n2ccnc2)cc1)Nc1cccc(Cl)c1`, the “hERG current change (%, negative = inhibition) at 10uM” value falls from 7.53% to -38.9%.

Compared with `COC(=O)c1[nH]c(C)c(/C(O)=C2\C(=O)C(=O)N(CCN3CCOCC3)C2c2ccc(C)o2)c1C` (stereo not drawn), `CCOc1ccc(S(=O)(=O)Nc2ccc(C(=O)NCc3ccncc3)cc2)cc1` is lower in “hERG current change (%, negative = inhibition) at 10uM” value: -6.49% for the first, -22.2% for the second.

First: Cc1ccc(Oc2nnc(-c3cccs3)c3ccccc23)cc1
Second: O=C(COc1ccc(-n2ccnc2)cc1)Nc1cccc(F)c1
The “hERG current change (%, negative = inhibition) at 10uM” value of the first is higher: -0.00742% for the first, -54.6% for the second.

Compared with `CNC(=O)COC(=O)c1cccnc1SC`, `N#Cc1ccc(OCC(=O)Nc2ccncc2)cc1` is higher in “hERG current change (%, negative = inhibition) at 10uM” value: 3.53% for the first, 18.1% for the second.

First: COc1cccc(CNC(=S)Nc2cc(C)cc(C)c2)c1
Second: N#Cc1cccc(NC(=O)COc2ccc(-n3ccnc3)cc2)c1
The “hERG current change (%, negative = inhibition) at 10uM” value of the first is higher: 6.62% for the first, -67.5% for the second.

For `N#Cc1cccc(NC(=O)CCn2ccnc2)c1`, the “hERG current change (%, negative = inhibition) at 10uM” value was 2.87%.
